# Source: PubChem BioAssay (several laboratories)
# FAK blocker: inhibitors of human focal adhesion kinase. biochemical FAK kinase activity assay. inhibition, %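 (tested at 7 µM)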. hit rate 0.84% among 97,000. AID 727. Q05397; in the data active means inhibition above about 19%;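 further: 0% = DMSO and 100% = reference compound high control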
# EphB4 ephrin blk: blocks human EphB4 binding to ephrin-B2. EphB4 LBD / TNYL-RAW-Alexa532 peptide, fluorescence polarization. inhibition, % at 7 µM. P54760. AID 720. hit rate 0.15% among 97,000;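 active means inhibition above the screen-wide mean inhibition plus 3 SD, cut at about 15% in these data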;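 further: 0% = DMSO wells and 100% = excess unlabeled TNYL-RAW peptide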
# PLK1 inh: PLK1 (human) kinase inhibition. inhibition, % at 10 µM. recombinant PLK1 kinase, TR-FRET peptide phosphorylation. P53350. hit rate 0.53% among 97,000;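 active means inhibition of 50% or more in the single-concentration screen; inactive means inhibition below 50%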;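 further: 0% = DMSO max control and 100% = H-89 dihydrochloride min control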
# Smad3 FoxH1 inh: Smad3 (human) transcription factor binding inhibition. P84022. inhibition, % at 25 µM. TR-FRET Smad3/Dy647-FoxH1 peptide binding, europium anti-His. AID 630. hit rate 0.29% among 88,000;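 active means compounds that reduce the energy-transfer binding signal between the protein and its labelled peptide by more than half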;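 further: 0% = Smad3 plus labelled peptide maximal FRET and 100% = peptide-only background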
# PLK1 PBD inh: blocks phosphopeptide binding to human Plk1 polo box domain; Plk1 PBD phosphopeptide binding, fluorescence polarization; hit rate 0.13% among 97,000; AID 693; inhibition, %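 (tested at about 20 µM)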; in the data active means inhibition above about 34%, passing the limit was not always enough
# Active calls of the source: *; / = not tested or not shown; [ ] = remark or other dose. The list is not random: actives were taken first. Their share in the collection is about 1.6%.
SMILES,FAK blocker,EphB4 ephrin blk,PLK1 inh,Smad3 FoxH1 inh,PLK1 PBD inh
Cc1cc(NC(c2ccc(Cl)cc2)c2ccc3cccnc3c2O)no1 (stereo not drawn),3,16*,-2,-17,13
C[N+]1(CCC[N+]2(C)C[C@@H]3[C@H](C2)[C@@H]2C=C[C@H]3CC2)CCOCC1 (stereo partly drawn),/,/,/,37,/
CN1CCN(S(=O)(=O)c2ccc3ccccc3c2)CC1,-2,6,-7,3,-17
Cc1cc([N+](=O)[O-])cnc1NC(C)c1ccccc1 (stereo not drawn),2,5,-6,/,7
CCCc1nnc(NC(=O)CNc2ccc(F)cc2)s1,12,16*,14,-5,-18
CCN(CC)C(=O)Nc1c(C)n(C)n(-c2ccccc2)c1=O,1,1,55*,17,14
Cc1c(C(=O)OC(C)C)nnn1-c1nonc1N,-2,-2,-9,-5,29
COc1cccc(NC(=O)N2CCC(C(N)=O)(N3CCCCC3)CC2)c1,-1,6,66*,-3,-4
O=C(OCc1cc(=O)n2c(n1)sc1ccccc12)c1ccc2c(=O)n3c(nc2c1)CCC3,/,/,/,8,/
O=C(O)C[C@H]1OCC=C2C[N+]3([O-])CC[C@@]45c6ccccc6N[C@@H]4[C@@H]1[C@@H]2C[C@H]53 (stereo partly drawn),/,/,/,1,/
CC(C)/C(=N\[N+](C)(C)C)c1ccccc1,/,/,/,3,/
CCc1nc(NCc2ccco2)c2oc3ccccc3c2n1,23*,-7,0,-5,33
COc1ccc(/C=N/Nc2ncc(-c3ccccc3)cn2)c(OC)c1,40*,0,-11,18,-6
Cc1ccc(NC(=O)NCCN2C(=O)C3C4C=CC(C4)C3C2=O)cc1 (stereo not drawn),2,-5,62*,-17,37
Cc1ccc(-c2nc(CS(=O)(=O)CC(=O)NC3CCCCC3C)c(C)o2)cc1 (stereo not drawn),5,-5,54*,-54,-21
N[C@H](C(=O)O)[C@H](N)C(=O)O,/,/,/,10,/
CC1(C)S[C@H]2[C@H](NC(=O)C3(N)CCCCC3)C(=O)N2[C@@H]1C(=O)O,/,/,/,11,/
COc1ccc2[nH]c(=O)c(CN(Cc3ccccc3)Cc3nnnn3CC3CCCO3)cc2c1 (stereo not drawn),6,16*,-7,6,-17
CCCNC(=O)C(=O)Nc1ccc(N(C)C)cc1,3,6,-12,91*[fluorescence artefact?],-5
COc1ccc(OCC(=O)Nc2cccc(-c3nc4ccccc4o3)c2)cc1,-1,-2,-14,-20,-5
Clc1ccccc1NN(Cc1ccncc1)c1ccccc1Cl,/,/,/,14,/
CC(=O)Nc1ccc(SCC(=O)OCC(=O)NC(=O)NCc2ccco2)cc1,16,16*,-7,-6,-13
CC1(C)S[C@H]2[C@H](C(=O)O)N=C(Cc3ccccc3)N2[C@H]1C(=O)O,/,/,/,10,/
CCOC(=O)c1oc2ccc(CNC(C)(C)C)c(Cl)c2c1C,2,-5,-12,-12,-12
CN1CCN(c2cc(=O)n(C3CCCCC3)c(=O)[nH]2)CC1,-1,5,65*,-9,4
SMILES,FAK blocker,EphB4 ephrin blk,PLK1 inh,Smad3 FoxH1 inh,PLK1 PBD inh
CN(C)c1ccc(/C=C2\C(=O)N(c3ccc([N+](=O)[O-])cc3)N=C2N2CCOCC2)cc1,20*,5,-7,-10,9
CC(C)(CC(=O)Nc1ccccc1)C(=O)O,/,/,/,2,/
Nc1nc(N)c(N=Nc2ccc(C(=O)O)c(O)c2)c(N)n1,/,/,/,55*,/
Cc1cc(C(=O)CSc2nnc(-c3cccs3)n2Cc2ccccc2)c(C)n1C,-1,-4,-12,-16,-4
Cc1cccc(NC(=O)CCN2C(=O)C3C4C=CC(C4)C3C2=O)c1 (stereo not drawn),-2,6,-5,1,-3
CCCC(=O)Nc1nnc(Sc2ccc(N(C)C)cc2)s1,7,11,-5,5,-3
CCOC(=O)N1CCC(Nc2c(OCC)c(=O)c2=O)CC1,-6,-6,69*,6,-1
COc1ccc(N2CC(C(=O)NCc3ccccc3)CC2=O)cc1 (stereo not drawn),/,/,/,-8,/
O=C(Nc1ccc(N2CCCC2)cc1)c1ccccc1F,63*,5,-7,10,10
Cc1c(NC(=O)COC(=O)C(c2ccc(Cl)cc2)C(C)C)c(=O)n(-c2ccccc2)n1C (stereo not drawn),0,17*,-15,/,-10
[O-][N+]1(CC[N+]2([O-])CCCCC2)CCCCC1,/,/,/,-8,/
COc1cccc(-n2c(SCC(=O)N3CCOCC3)nnc2-c2c[nH]c3ccccc23)c1,2,2,63*,10,7
